Source: PubChem BioAssay (NCATS)
Inconclusive results are not listed. The source made the active and inactive calls. Unless noted, calls come from the whole dose curve; as a rule, active = well fitted curve in either direction with a large enough effect (not every such curve was filed as active); inconclusive = small, poorly fitted or top-dose-only effect, or another doubt; inactive = flat fitted curve, though single readings scatter.

How the values were obtained:
[1] = AP1 Signaling Pathway (AID 357); settings: ME-180 AP-1-bla reporter, EGF-induced, beta-lactamase ratio, 5 h; at 7.69 µM (top of the series) unless noted; note: % is set by controls: 0 for no effect and ±100 for the full control effect
How it was run: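 ME-180 cells with beta-lactamase reporter under AP-1 response element, stimulated with EC50 EGF; compounds tested in titration series, 5 h at 37 °C. CCF4 substrate added 2.5 h at room temperature; 460/530 nm emission ratio gave %activity and AC50.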

[2] = target: Cytochrome P450 1A2 (Homo sapiens) (UniProt P05177); test: p450-cyp1a2 (AID 410; calls by dose curve; note: potency is the fitted concentration of half-maximal effect;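 for activity change, negative = inhibition: -100% = full effect of reference inhibitor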)
How it was run: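 Human CYP1A2 (20nM) demethylated Luciferin-ME at its Km (100uM) in 100mM KPO4. After 10 min compound preincubation, NADPH regeneration ran the reaction 60 min at room temperature. Luciferin was read by luminescence, normalized to 57 uM furafylline.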

[3] = Stat Signaling Pathway (AID 446); settings: ME-180 (cervical carcinoma) SIE beta-lactamase reporter, IL-6 stimulated, 5 h; at 7.69 µM (top of the series) unless noted;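 note: ME-180 cervical cancer cells given 40 pM IL-6 alongside compound; SIE-controlled beta-lactamase reporter measured as 460/530 nm FRET emission ratio; % is set by controls: 0 for no effect and ±100 for the full control effect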
How it was run: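 IL-6/STAT signaling read in ME-180 cells via an SIE beta-lactamase reporter. Stimulus was 40 pM IL-6 (its AC50) for 5 hrs, so both activation and inhibition register.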

[4] = target: Glucocorticoid receptor (Homo sapiens) (UniProt P04150); test: GR-GFP Redistribution (AID 450;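 active = compounds whose dose series gives a full or clear partial fitted curve of increased nuclear translocation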; note: potency is the fitted concentration of half-maximal effect); settings: U2OS GR-GFP nuclear translocation, laser cytometry, 2 h
[5] = target: Glucocorticoid receptor (Homo sapiens) (UniProt P04150); test: GR-EFC Redistribution (AID 451; calls by dose curve; note: potency is the fitted concentration of half-maximal effect); settings: CHO-K1 GR-EFC translocation, beta-gal luminescence, 2 h
How it was run: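 CHO-K1 cells stably expressing nuclear-localized β-gal enzyme acceptor and GR fused C-terminally to the enzyme donor fragment; ligand-driven nuclear translocation restores β-gal by complementation. Compounds titrated up to 46 uM final, 2 h at 37 °C; luminescence read.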

[6] = target: Mitogen-activated protein kinase 10 (Mus musculus) (UniProt Q61831); test: JNK3 AlphaScreen Assay (AID 530);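 note: kinase came from lysate of stimulated human HepG2 cells; signal reports phosphorylation of biotinylated GST-cJun 1-79 at Ser73 with 10 µM ATP; % is set by controls: 0 for no effect and ±100 for the full control effect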
How it was run: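 JNK3 came from HepG2 lysates pre-activated with IL-1beta and TNF-alpha and phosphorylated biotinylated GST-cJun (1-79) at 10 uM ATP, pH 7.6, room temperature. Compounds were titrated. AlphaScreen signal used anti-phospho-cJun (Ser73) antibody.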

[7] = target: 3',5'-cyclic-AMP phosphodiesterase 4B (Homo sapiens) (UniProt Q07343); test: qHTS Assay for Inhibitors of PDE-IV (AID 607; active = well fitted activation curve with a large enough effect in the main read-out, with a control signal flat, not every such curve was filed as active; note: % of control where 0% means no effect)
How it was run: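 Live HEK293 cells with a modified cyclic nucleotide-gated (CNG) channel report intracellular cAMP via membrane-potential dye fluorescence (ex 535/em 590 nm). Endogenous PDE-IV was targeted. Compounds were tested at up to 22.9 uM final; RO 20-1724 100 uM served as control.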

[8] = qHTS Assay for Lipid Storage Modulators (AID 1519; calls by dose curve); settings: Drosophila S3 cells, BODIPY lipid droplet/cell ratio, laser cytometry, cells loaded with oleic acid
How it was run: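 Cells seeded at 5,000 per well were treated with compounds over a concentration series and loaded with oleic acid (400 uM, as added). Lipid droplet fluorescence (488 nm excitation, 500-530 nm channel) was read by laser-scanning cytometry and normalized to 20 uM Triacsin C.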

[9] = target: Ubiquitin carboxyl-terminal hydrolase 1 (Homo sapiens) (UniProt O94782); test: Inhibitors of USP1/UAF1: Pilot qHTS (AID 504865; active = well fitted curve in the direction sought with a large enough effect; an effect the other way counts as inactive or inconclusive;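 note: rhodamine fluorescence freed from ubiquitin-rhodamine substrate followed over time; top concentration of the series differs between compounds; % is set by controls: 0 for no effect and ±100 for the full control effect; nearly all actives have a fitted effect of over 35% in size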)
How it was run: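 USP1/UAF1 complex (1nM) preincubated with compound 15 min at room temperature, then Ub-Rho substrate (150nM final) added. Fluorescence read kinetically at 480/540 nm, 6 reads every 60 seconds. Buffer: 50mM HEPES pH 7.8, 0.5mM EDTA, 0.1 mg/ml BSA, 1mM TCEP, 0.01% Tween-20.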

[10] = qHTS profiling for inhibitors of Plasmodium falciparum proliferation (AID 504749; active = well fitted curve in the direction sought with a large enough effect; an effect the other way counts as inactive or inconclusive;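 note: 0% = DMSO vehicle and full inhibition = artemisinin control; nearly all actives have a fitted effect of over 60% in size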); settings: P. falciparum in erythrocytes, SYBR Green DNA, 72 h, at 12.8 µM (top of the series)
How it was run: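 P. falciparum-infected erythrocytes (0.3% parasitemia, 2.5% hematocrit final) were exposed to compounds for 72 h at 37 C in 5% CO2, then lysed with SYBR Green buffer overnight at room temperature; parasite DNA fluorescence was normalized to artemisinin and DMSO controls.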

[11] = target: Cytochrome P450 3A4 (Homo sapiens) (UniProt P08684); test: qHTS Assay for Inhibitors and Substrates of Cytochrome P450 3A4 (AID 884; active = well fitted curve in the direction sought with a large enough effect; an effect the other way counts as inactive or inconclusive; note: nearly all actives have a fitted effect of over 50% in size; note: potency is the fitted concentration of half-maximal effect)
How it was run: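 20 nM human CYP3A4 with 25 uM Luciferin-PPXE (at KM) in 200 mM KPO4, preincubated 10 min with compound; NADPH regeneration started a 60 min RT reaction. Luciferin detected by luminescence, normalized to 57 uM ketoconazole as full inhibition.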

[12] = Confirmation and Secondary Assay for Modulators of Hemoglobin Beta Chain Splicing at IVS2 654 locus (AID 910; active = well fitted curve in the direction sought with a large enough effect; an effect the other way counts as inactive or inconclusive;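 note: per-well total GFP intensity by laser scanning cytometry after 2-day treatment; % of control where 0% means no effect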)
How it was run: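 HeLa cells stably carrying EGFP interrupted by mutant beta-globin IVS2-654 intron (CMV-driven) were treated with compound for 2 days at 37C; corrected splicing was scored as total peak GFP intensity per well (488 nm excitation, 500-520 nm emission).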

[13] = Confirmation and Secondary Assay for Modulators of Hemoglobin Beta Chain Splicing at IVS2 705 locus (AID 930; active = well fitted curve in the direction sought with a large enough effect; an effect the other way counts as inactive or inconclusive;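 note: HeLa cells stably expressing the EGFP-705 splicing reporter; GFP fluorescence per well restored by corrected splicing of the IVS2-705 intron in EGFP; % of control where 0% means no effect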)
How it was run: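 Per-well GFP, captured at 1 x 8 µm resolution with 488 nm excitation, served as the read-out for HeLa EGFP-705 cells incubated 2 days with test compound versus DMSO.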

[14] = target: Lysosomal acid glucosylceramidase (Homo sapiens) (UniProt P04062); test: Glucocerebrosidase-p2 (AID 348; in the data active = potency below about 10 µM; note: potency is the fitted concentration of half-maximal effect); settings: purified GBA, blue fluorogenic substrate, 40 min
How it was run: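 Compounds titrated from 0.6 nM upwards against 0.2 nM enzyme in pH 5.9 citric acid/KH2PO4, taurocholate, tween-20; blue fluorogenic substrate 80 uM, 40 min room temperature, stopped and read Ex 365/Em 440 for AC50.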

[15] = NFAT Signaling Pathway (AID 444); settings: Jurkat NFAT-bla M1, carbachol, beta-lactamase ratio, 5 h; at 7.69 µM (top of the series) unless noted;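 note: carbachol stimulus at about its EC50 of 1 µM final; % is set by controls: 0 for no effect and ±100 for the full control effect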
How it was run: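 Jurkat cells carrying an NFAT-driven β-lactamase reporter and co-transfected muscarinic M1 receptor were treated with compound plus carbachol (1 uM final, an EC50 level) for 5 h at 37 °C. CCF4 loading followed for 1 h at RT; 460/530 nm ratio gave %activity.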

[16] = target: Cytochrome P450 3A4 (Homo sapiens) (UniProt P08684); test: qHTS Assay for Activators of Cytochrome P450 3A4 (AID 885; active = well fitted curve in the direction sought with a large enough effect; an effect the other way counts as inactive or inconclusive; note: nearly all actives have a fitted effect of over 65% in size)
How it was run: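 Quantitative HTS format: compounds preincubated with 20nM human CYP3A4 and Luciferin-PPXE substrate at KM, reaction started by NADPH regeneration, stopped after 60 min, luciferase luminescence read 20 min later.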

[17] = target: Cytochrome P450 2C19 (Homo sapiens) (UniProt P33261); test: qHTS Assay for Inhibitors and Substrates of Cytochrome P450 2C19 (AID 899; active = well fitted curve in the direction sought with a large enough effect; an effect the other way counts as inactive or inconclusive; note: % is set by controls: 0 for no effect and ±100 for the full control effect; nearly all actives have a fitted effect of over 60% in size)
How it was run: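 In 50mM KPO4, the reaction held 5nM enzyme and KM-level (10uM) Luciferin-H EGE; it ran 60 min at 37C after NADPH regeneration and a 10 min compound preincubation. Luminescence values were scaled to 57uM ketoconazole as complete inhibition.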

[18] = measured here: cell count channel max response
[19] = measured here: lipid channel max response

Cytochrome P450 1A2 (Homo sapiens), sequence (P05177 whole entry, looked up): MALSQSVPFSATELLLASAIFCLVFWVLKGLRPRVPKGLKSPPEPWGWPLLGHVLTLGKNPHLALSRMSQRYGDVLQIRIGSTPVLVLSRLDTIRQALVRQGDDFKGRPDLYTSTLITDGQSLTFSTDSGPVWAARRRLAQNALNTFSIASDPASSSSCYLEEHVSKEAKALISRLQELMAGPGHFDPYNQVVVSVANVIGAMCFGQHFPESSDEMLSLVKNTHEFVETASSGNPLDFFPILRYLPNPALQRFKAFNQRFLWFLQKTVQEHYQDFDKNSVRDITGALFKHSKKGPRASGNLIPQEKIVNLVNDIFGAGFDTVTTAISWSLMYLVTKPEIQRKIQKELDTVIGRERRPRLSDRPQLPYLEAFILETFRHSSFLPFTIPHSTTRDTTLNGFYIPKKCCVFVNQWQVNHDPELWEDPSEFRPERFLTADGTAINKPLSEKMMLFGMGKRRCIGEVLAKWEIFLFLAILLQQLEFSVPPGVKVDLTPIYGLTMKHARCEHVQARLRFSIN
Ubiquitin carboxyl-terminal hydrolase 1 (Homo sapiens), sequence (O94782 whole entry, looked up): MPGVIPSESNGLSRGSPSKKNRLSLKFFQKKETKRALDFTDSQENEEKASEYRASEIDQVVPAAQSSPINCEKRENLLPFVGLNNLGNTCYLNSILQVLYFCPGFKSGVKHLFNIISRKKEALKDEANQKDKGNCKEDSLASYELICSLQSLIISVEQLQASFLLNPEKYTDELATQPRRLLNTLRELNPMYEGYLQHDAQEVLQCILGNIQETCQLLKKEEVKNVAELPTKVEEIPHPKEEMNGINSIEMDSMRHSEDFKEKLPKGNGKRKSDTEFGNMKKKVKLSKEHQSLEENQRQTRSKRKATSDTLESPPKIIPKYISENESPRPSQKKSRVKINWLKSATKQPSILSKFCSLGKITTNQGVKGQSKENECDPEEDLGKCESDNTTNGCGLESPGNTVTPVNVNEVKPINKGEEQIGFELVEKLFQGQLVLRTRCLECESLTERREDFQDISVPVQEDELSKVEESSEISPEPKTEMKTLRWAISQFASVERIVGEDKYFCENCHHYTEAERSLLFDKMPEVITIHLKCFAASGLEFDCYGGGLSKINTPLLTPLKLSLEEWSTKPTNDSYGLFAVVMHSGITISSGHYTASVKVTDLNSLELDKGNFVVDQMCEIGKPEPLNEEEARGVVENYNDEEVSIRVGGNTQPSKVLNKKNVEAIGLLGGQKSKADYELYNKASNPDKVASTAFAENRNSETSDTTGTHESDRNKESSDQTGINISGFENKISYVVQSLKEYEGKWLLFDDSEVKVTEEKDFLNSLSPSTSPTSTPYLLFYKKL
3',5'-cyclic-AMP phosphodiesterase 4B (Homo sapiens), sequence (Q07343 whole entry, looked up): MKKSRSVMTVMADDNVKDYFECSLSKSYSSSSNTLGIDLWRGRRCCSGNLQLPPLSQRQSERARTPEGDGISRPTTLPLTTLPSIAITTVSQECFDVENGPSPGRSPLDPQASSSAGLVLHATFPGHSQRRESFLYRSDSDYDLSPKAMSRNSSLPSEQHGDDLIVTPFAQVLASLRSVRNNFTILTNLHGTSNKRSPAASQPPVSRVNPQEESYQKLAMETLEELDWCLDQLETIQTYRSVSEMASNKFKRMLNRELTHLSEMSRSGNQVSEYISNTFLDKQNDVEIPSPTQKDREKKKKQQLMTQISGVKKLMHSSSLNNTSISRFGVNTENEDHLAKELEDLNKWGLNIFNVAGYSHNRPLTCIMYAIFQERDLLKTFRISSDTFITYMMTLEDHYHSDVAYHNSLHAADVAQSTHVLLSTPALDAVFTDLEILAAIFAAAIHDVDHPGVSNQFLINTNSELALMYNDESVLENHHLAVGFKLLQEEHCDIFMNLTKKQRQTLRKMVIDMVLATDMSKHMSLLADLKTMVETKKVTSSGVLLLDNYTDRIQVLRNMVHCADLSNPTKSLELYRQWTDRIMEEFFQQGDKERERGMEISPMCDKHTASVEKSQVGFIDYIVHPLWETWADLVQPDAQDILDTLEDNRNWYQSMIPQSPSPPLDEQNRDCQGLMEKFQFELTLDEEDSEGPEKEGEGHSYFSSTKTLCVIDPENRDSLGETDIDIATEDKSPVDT
Cytochrome P450 3A4 (Homo sapiens), sequence (P08684 whole entry, looked up): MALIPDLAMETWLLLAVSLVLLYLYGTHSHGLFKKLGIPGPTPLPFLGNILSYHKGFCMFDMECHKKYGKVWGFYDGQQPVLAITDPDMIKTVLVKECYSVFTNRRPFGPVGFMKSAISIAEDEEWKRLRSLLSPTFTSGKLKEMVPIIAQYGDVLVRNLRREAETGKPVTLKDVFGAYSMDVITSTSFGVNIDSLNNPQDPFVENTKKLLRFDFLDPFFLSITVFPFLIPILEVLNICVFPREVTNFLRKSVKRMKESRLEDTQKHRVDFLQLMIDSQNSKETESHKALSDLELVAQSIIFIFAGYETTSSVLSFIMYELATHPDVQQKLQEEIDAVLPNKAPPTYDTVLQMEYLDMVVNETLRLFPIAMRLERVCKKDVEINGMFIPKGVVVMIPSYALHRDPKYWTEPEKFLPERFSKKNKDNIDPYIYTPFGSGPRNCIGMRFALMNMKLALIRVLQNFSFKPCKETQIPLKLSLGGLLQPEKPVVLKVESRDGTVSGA
Glucocorticoid receptor (Homo sapiens), sequence (P04150 whole entry, looked up, the tested form may be a part): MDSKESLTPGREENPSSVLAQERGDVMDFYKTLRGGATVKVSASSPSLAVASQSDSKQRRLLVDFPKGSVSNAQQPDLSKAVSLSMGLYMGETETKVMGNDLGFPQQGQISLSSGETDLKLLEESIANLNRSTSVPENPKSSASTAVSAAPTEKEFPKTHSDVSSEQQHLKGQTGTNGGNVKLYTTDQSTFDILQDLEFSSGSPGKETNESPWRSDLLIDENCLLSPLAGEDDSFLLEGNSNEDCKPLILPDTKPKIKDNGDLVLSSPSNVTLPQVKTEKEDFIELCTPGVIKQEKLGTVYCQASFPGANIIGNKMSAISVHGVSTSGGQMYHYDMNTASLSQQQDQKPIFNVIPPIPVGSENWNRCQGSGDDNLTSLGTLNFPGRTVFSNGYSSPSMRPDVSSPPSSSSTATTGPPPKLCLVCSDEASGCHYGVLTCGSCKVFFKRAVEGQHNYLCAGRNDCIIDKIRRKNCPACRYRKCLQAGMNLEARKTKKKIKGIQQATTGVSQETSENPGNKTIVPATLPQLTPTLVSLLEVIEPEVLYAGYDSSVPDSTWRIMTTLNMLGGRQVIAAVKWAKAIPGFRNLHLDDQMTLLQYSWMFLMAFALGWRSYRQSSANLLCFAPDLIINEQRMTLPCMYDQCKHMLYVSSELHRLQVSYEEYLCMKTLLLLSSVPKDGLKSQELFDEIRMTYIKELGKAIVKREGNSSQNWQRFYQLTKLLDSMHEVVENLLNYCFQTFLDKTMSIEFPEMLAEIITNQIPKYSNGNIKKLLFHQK
Lysosomal acid glucosylceramidase (Homo sapiens), sequence (P04062 whole entry, looked up): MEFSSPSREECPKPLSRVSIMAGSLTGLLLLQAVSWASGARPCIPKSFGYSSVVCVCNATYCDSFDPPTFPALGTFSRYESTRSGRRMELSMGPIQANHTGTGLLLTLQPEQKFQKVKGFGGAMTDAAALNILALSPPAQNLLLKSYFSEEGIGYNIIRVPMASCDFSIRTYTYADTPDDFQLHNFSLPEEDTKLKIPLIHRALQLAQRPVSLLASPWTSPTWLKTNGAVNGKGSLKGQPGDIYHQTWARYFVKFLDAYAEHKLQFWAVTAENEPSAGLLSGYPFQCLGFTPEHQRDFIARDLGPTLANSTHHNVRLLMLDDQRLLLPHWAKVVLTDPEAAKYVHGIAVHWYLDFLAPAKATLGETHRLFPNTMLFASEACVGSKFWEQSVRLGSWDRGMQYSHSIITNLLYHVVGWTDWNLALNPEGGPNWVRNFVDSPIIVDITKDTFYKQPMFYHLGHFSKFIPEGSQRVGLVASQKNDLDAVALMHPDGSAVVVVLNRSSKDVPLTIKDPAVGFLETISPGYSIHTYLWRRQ
Cytochrome P450 2C19 (Homo sapiens), sequence (P33261 whole entry, looked up): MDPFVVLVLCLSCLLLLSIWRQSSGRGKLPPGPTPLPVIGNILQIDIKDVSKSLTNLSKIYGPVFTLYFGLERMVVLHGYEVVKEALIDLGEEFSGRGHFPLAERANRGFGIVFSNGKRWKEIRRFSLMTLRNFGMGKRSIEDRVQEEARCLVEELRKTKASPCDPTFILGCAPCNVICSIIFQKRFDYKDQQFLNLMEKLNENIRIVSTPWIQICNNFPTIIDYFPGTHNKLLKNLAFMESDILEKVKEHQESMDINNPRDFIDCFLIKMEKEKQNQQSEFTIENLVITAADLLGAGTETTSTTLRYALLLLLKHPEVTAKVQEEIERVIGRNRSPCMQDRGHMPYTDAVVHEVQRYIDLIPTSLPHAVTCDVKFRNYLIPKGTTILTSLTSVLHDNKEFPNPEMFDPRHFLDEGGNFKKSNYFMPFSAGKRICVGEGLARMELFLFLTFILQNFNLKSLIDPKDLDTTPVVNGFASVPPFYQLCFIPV

CN(C)CC/C=C1\c2ccccc2CSc2ccccc21
activity change, negative = inhibition [1]: 28.4% [at 17.2 µM] (inactive)
Potency [2]: inactive
activity, negative = inhibition [3]: -0.2% [at 17.2 µM] (inactive)
Potency [4]: > 20.6 µM (inactive)
Potency [5]: > 20.6 µM (inactive)
Potency [6]: inactive
Potency [7]: inactive
activity change, negative = inhibition ([8]; at 25.7 µM (top of the series)): -6.7% (inactive)
max response [8, 18]: -12.7%
max response [8, 19]: -19.8%
Potency [9]: inactive
activity, negative = inhibition ([10]; parasite line A): 4.44% (inactive)
activity, negative = inhibition ([10]; parasite line B): 2.26% (inactive)

O=c1ccc2ccc(O)cc2o1
Potency [11]: inactive
Potency [12]: inactive
outcome [13]: inactive
activity change, negative = inhibition ([8]; at 57.5 µM (top of the series)): 5.83% (inactive)
max response [8, 18]: 11.1%
max response [8, 19]: 19.2%
Potency [9]: inactive

CNc1nc(-c2ccccc2OC)nc2ccccc12
Potency [14]: > 11.4 µM (inactive)
activity change, negative = inhibition [1]: 7.61% (inactive)
Potency [2]: 0.398 µM (active)
activity change, negative = inhibition [15]: -10.4% (inactive)
activity, negative = inhibition [3]: 17.7% (inactive)
Potency [4]: > 46 µM (inactive)
Potency [5]: > 46 µM (inactive)
Potency [6]: inactive
Potency [7]: inactive
Potency [16]: inactive
Potency [17]: inactive
Potency [12]: inactive
outcome [13]: inactive
activity change, negative = inhibition ([8]; at 57.5 µM (top of the series)): 2.04% (inactive)
max response [8, 18]: -10.6%
max response [8, 19]: -7.86%
Potency [9]: inactive

CS(=O)(=O)N1CCC[C@@]2(CCN(c3ccncc3)C2)C1
Potency [14]: > 11.4 µM (inactive)
activity change, negative = inhibition [1]: -3.38% (inactive)
Potency [2]: inactive
activity change, negative = inhibition [15]: -25.4% (inactive)
activity, negative = inhibition [3]: 1.56% (inactive)
Potency [5]: > 46 µM (inactive)
Potency [6]: inactive
Potency [7]: inactive
Potency [11]: 7.94 µM (active)
Potency [16]: inactive
activity change, negative = inhibition ([8]; at 57.5 µM (top of the series)): -0.375% (inactive)
max response [8, 18]: -15.6%
max response [8, 19]: -16.3%

COc1ccccc1-c1nc(NCc2cnc(C)cn2)c2ccccc2n1
Potency [14]: > 11.4 µM (inactive)
activity change, negative = inhibition [1]: 4.95% (inactive)
Potency [2]: 5.01 µM (active)
activity change, negative = inhibition [15]: 2.11% (inactive)
activity, negative = inhibition [3]: -5.06% (inactive)
Potency [4]: > 46 µM (inactive)
Potency [5]: > 46 µM (inactive)
Potency [6]: inactive
Potency [7]: inactive
Potency [16]: inactive
Potency [12]: inactive
outcome [13]: inactive
activity change, negative = inhibition ([8]; at 57.5 µM (top of the series)): 7.28% (inactive)
max response [8, 18]: 6.96%
max response [8, 19]: 14.2%

Cn1cccc1C(=O)N1CCC2(CCN(C(=O)Nc3ccccc3)CC2)CC1
Potency [14]: > 11.4 µM (inactive)
activity change, negative = inhibition [1]: -3.67% (inactive)
Potency [2]: inactive
activity change, negative = inhibition [15]: 5.41% (inactive)
activity, negative = inhibition [3]: -8.38% (inactive)
Potency [5]: > 46 µM (inactive)
Potency [6]: inactive
Potency [7]: inactive
activity change, negative = inhibition ([8]; at 57.5 µM (top of the series)): 5.15% (inactive)
max response [8, 18]: 0.66%
max response [8, 19]: 6.81%

COc1cccc(-c2nccc(NC3CCNCC3)n2)c1
Potency [14]: > 11.4 µM (inactive)
activity change, negative = inhibition [1]: 6.93% (inactive)
Potency [2]: 6.31 µM (active)
activity change, negative = inhibition [15]: 8.54% (inactive)
activity, negative = inhibition [3]: 14.2% (inactive)
Potency [4]: > 46 µM (inactive)
Potency [5]: > 46 µM (inactive)
Potency [6]: inactive
Potency [7]: inactive
outcome [13]: inactive
activity change, negative = inhibition ([8]; at 57.5 µM (top of the series)): 0.723% (inactive)
max response [8, 18]: 4.24%
max response [8, 19]: 1.95%
Potency [9]: inactive
